# This is one part of a sample in which the strongest signals are shown more often than they occur.
# B1: ClecSol-Fc (Cryptosporidium parvum) (protein)
# chain: CPEGWISNGEKTRCFKLVTFDRPRTFSHGFKACNDLGGTEVETRRRNGSKETNEYPVTLASVYKLSDEEAIRRTLVEQGDIHKTANGCFVGLRKYAFFRYPPGWYWIDSGSPVSVRDSEINWTSSYNASWLLRFKFPFEKCGFFDIGGLGRRPCWLIDSELSCAVCGTVAYDSGGLNPNKYSELIKQTDEIISKEPKLDLPGYNNLNCTDAWENNLSVGLCQNVSNILDSAWSSYQSSLNFPSINFNWKEDSTNEGGDQVYHNSYLDLPRYKQKKTFYWDQDPGTIPALSDEMKLIGLSAQPTYHPLDRSSSGSFESDSTESGRANEERNDTLEEMIYKQSSDSIEDILVPVTKPIFSDYSSIGRNSGVEEVYSSNVSTISSKGVVFPNTTTSSDNDFTKNNPANSSKHTSTSTTTNTTTTTTRTTTTTTTTTTTTTTTTTTTTETTTTKKSTTATKNTTTT
# Experiments:
# Test in all cases: glycan array binding signal (z-score within array); higher = stronger binding
# Conditions in all cases: glycan notation: IUPAC condensed, linker removed
# [1] = molecular target: Fuc(a1-2)Gal(b1-3)GalNAc(a1-3)[Fuc(a1-2)]Gal(b1-4)GlcNAc
# Procedure, shortened: (§1)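 Negative Z-scores can be read as non-binding. The Z-score is calculated within each array and then averaged across arrays of one protein sequence at different concentrations or buffers and across linkers. Arrays, 3228 in all, were curated from the Consortium for Functional Glycomics database and kept only where the protein sequence was available.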
# [2] = molecular target: Fuc(a1-2)Gal(b1-3)GalNAc(b1-3)Gal(a1-4)Gal(b1-4)Glc
# Procedure, shortened: as §1
# [3] = molecular target: Fuc(a1-2)Gal(b1-3)GlcNAc(b1-3)[Neu5Ac(a2-6)Gal(b1-4)GlcNAc(b1-6)]Gal(b1-4)Glc
# Procedure, shortened: as §1
# [4] = molecular target: Fuc(a1-2)Gal(b1-4)GlcNAc(b1-3)Gal(b1-4)GlcNAc(b1-2)Man(a1-3)[Fuc(a1-2)Gal(b1-4)GlcNAc(b1-3)Gal(b1-4)GlcNAc(b1-2)Man(a1-6)]Man(b1-4)GlcNAc(b1-4)GlcNAc
# Procedure, shortened: as §1
# [5] = molecular target: Fuc(a1-2)Gal(b1-4)GlcNAc(b1-6)GalNAc
# Procedure, shortened: as §1
# [6] = molecular target: Fuc(a1-2)[Gal(a1-3)]Gal(b1-4)GlcNAc(b1-3)GalNAc
# Procedure, shortened: as §1
# [7] = molecular target: Fuc(a1-2)[Gal(a1-3)]Gal(b1-4)GlcNAc(b1-3)[Fuc(a1-2)[Gal(a1-3)]Gal(b1-4)GlcNAc(b1-6)]GalNAc
# Procedure, shortened: as §1
# [8] = molecular target: Fuc(a1-2)[GalNAc(a1-3)]Gal(b1-3)GlcNAc(b1-2)Man(a1-3)[Fuc(a1-2)[GalNAc(a1-3)]Gal(b1-3)GlcNAc(b1-2)Man(a1-6)]Man(b1-4)GlcNAc(b1-4)[Fuc(a1-6)]GlcNAc
# Procedure, shortened: as §1
# [9] = molecular target: Fuc(a1-2)[GalNAc(a1-3)]Gal(b1-4)GlcNAc(b1-3)GalNAc
# Procedure, shortened: as §1
# [10] = molecular target: Fuc(a1-2)[GalNAc(a1-3)]Gal(b1-4)[Fuc(a1-3)]GlcNAc
# Procedure, shortened: as §1
# [11] = molecular target: Fuc(a1-3)[Gal(b1-4)]GlcNAc(b1-2)Man(a1-3)[Fuc(a1-3)[Gal(b1-4)]GlcNAc(b1-2)Man(a1-6)]Man(b1-4)GlcNAc(b1-4)[Fuc(a1-6)]GlcNAc
# Procedure, shortened: as §1
# [12] = molecular target: Fuc(a1-3)[Gal(b1-4)]GlcNAc(b1-6)[Gal(b1-3)GlcNAc(b1-3)]Gal(b1-4)Glc
# Procedure, shortened: as §1
# [13] = molecular target: Fuc(a1-3)[GalNAc(b1-4)]GlcNAc6S
# Procedure, shortened: as §1
# [14] = molecular target: Gal(b1-3)[Fuc(a1-4)]GlcNAc(b1-2)Man
# Procedure, shortened: as §1
# [15] = molecular target: Gal(b1-3)[Neu5Ac(a2-6)]GalNAc
# Procedure, shortened: as §1
# [16] = molecular target: Gal(b1-3)[Neu5Ac(b2-6)]GalNAc
# Procedure, shortened: as §1
# [17] = molecular target: Gal(b1-4)GlcNAc(b1-2)Man(a1-3)[GlcNAc(b1-4)][Gal(b1-4)GlcNAc(b1-2)Man(a1-6)]Man(b1-4)GlcNAc(b1-4)GlcNAc
# Procedure, shortened: as §1
# [18] = molecular target: Gal(b1-4)GlcNAc(b1-2)[Gal(b1-4)GlcNAc(b1-6)]Man(a1-6)[Gal(b1-4)GlcNAc(b1-2)Man(a1-3)]Man(b1-4)GlcNAc(b1-4)[Fuc(a1-6)]GlcNAc
# Procedure, shortened: as §1
# [19] = molecular target: Gal(b1-4)GlcNAc(b1-3)Gal(b1-4)GlcNAc(b1-2)[Gal(b1-4)GlcNAc(b1-3)Gal(b1-4)GlcNAc(b1-6)]Man(a1-6)[Gal(b1-4)GlcNAc(b1-3)Gal(b1-4)GlcNAc(b1-2)Man(a1-3)]Man(b1-4)GlcNAc(b1-4)GlcNAc
# Procedure, shortened: as §1
# [20] = molecular target: Gal(b1-4)GlcNAc(b1-3)Gal(b1-4)GlcNAc(b1-3)Gal(b1-4)GlcNAc(b1-3)Gal(b1-4)GlcNAc(b1-3)Gal(b1-4)GlcNAc(b1-3)Gal(b1-4)GlcNAc(b1-2)Man(a1-3)[Gal(b1-4)GlcNAc(b1-3)Gal(b1-4)GlcNAc(b1-3)Gal(b1-4)GlcNAc(b1-3)Gal(b1-4)GlcNAc(b1-3)Gal(b1-4)GlcNAc(b1-3)Gal(b1-4)GlcNAc(b1-2)Man(a1-6)]Man(b1-4)GlcNAc(b1-4)GlcNAc
# Procedure, shortened: as §1
# [21] = molecular target: Gal(b1-4)GlcNAc(b1-3)Gal(b1-4)GlcNAc(b1-3)[Gal(b1-4)GlcNAc(b1-3)Gal(b1-4)GlcNAc(b1-6)]GalNAc
# Procedure, shortened: as §1
# [22] = molecular target: Gal(b1-4)GlcNAc(b1-3)Gal(b1-4)[Fuc(a1-3)]GlcNAc(b1-3)Gal(b1-4)[Fuc(a1-3)]GlcNAc
# Procedure, shortened: as §1
# [23] = molecular target: Gal(b1-4)GlcNAc(b1-3)[GlcNAc(b1-6)]Gal(b1-4)GlcNAc
# Procedure, shortened: as §1
# Gal3S(b1-3)GalNAc = molecular target: Gal3S(b1-3)GalNAc
# Procedure, shortened: as §1
# [24] = molecular target: Gal3S(b1-4)[Fuc(a1-3)]GlcNAc
# Procedure, shortened: as §1
# GalNAc(b1-6)GalNAc = molecular target: GalNAc(b1-6)GalNAc
# Procedure, shortened: as §1
# [25] = molecular target: GlcNAc(a1-4)Gal(b1-4)GalNAc
# Procedure, shortened: as §1
# [26] = molecular target: GlcNAc(a1-4)Gal(b1-4)GlcNAc(b1-3)Gal(b1-4)GlcNAc
# Procedure, shortened: as §1
# [27] = molecular target: GlcNAc(a1-4)Gal(b1-4)GlcNAc(b1-3)Gal(b1-4)GlcNAc(b1-3)Gal(b1-4)GlcNAc
# Procedure, shortened: as §1
# [28] = molecular target: GlcNAc(a1-4)Gal(b1-4)GlcNAc(b1-3)Gal(b1-4)[Fuc(a1-3)]GlcNAc(b1-3)Gal(b1-4)[Fuc(a1-3)]GlcNAc
# Procedure, shortened: as §1
binder,measurement,setting,value
B1,glycan array binding signal (z-score),[1],0.031
same,glycan array binding signal (z-score),[2],-0.029
same,glycan array binding signal (z-score),[3],-0.161
same,glycan array binding signal (z-score),[4],-0.154
same,glycan array binding signal (z-score),[5],0.51
same,glycan array binding signal (z-score),[6],0.003
same,glycan array binding signal (z-score),[7],0.705
same,glycan array binding signal (z-score),[8],-0.242
same,glycan array binding signal (z-score),[9],-0.169
same,glycan array binding signal (z-score),[10],-0.281
same,glycan array binding signal (z-score),[11],0.593
same,glycan array binding signal (z-score),[12],0.068
same,glycan array binding signal (z-score),[13],-0.242
same,glycan array binding signal (z-score),[14],-0.208
same,glycan array binding signal (z-score),[15],-0.235
same,glycan array binding signal (z-score),[16],-0.149
same,glycan array binding signal (z-score),[17],-0.166
same,glycan array binding signal (z-score),[18],-0.266
same,glycan array binding signal (z-score),[19],0.543
same,glycan array binding signal (z-score),[20],-0.15
same,glycan array binding signal (z-score),[21],-0.114
same,glycan array binding signal (z-score),[22],-0.22
same,glycan array binding signal (z-score),[23],-0.01
same,glycan array binding signal (z-score),Gal3S(b1-3)GalNAc,-0.101
same,glycan array binding signal (z-score),[24],0.021
same,glycan array binding signal (z-score),GalNAc(b1-6)GalNAc,-0.238
same,glycan array binding signal (z-score),[25],18.7
same,glycan array binding signal (z-score),[26],2.11
same,glycan array binding signal (z-score),[27],1.61
same,glycan array binding signal (z-score),[28],0.617
